Most compounds without a hit are left out; they make up all but 19% or so of the library.
DT40 TDP1 no CPT: qHTS for Inhibitors of human tyrosyl-DNA phosphodiesterase 1 (TDP1): qHTS in cells in absence of CPT. AID 686978, 2013. Potency, µM (doses to about 46.2 µM), inactives show at the top dose activity change, negative = growth inhibition, usual class: inhibitors. DT40 Tdp1-/- hTDP1 cells, no CPT, ATP luminescence, 48 h. 420,000 compounds, 15% hits; also: potency is read from the fitted curve at half-maximal effect; % is scaled to controls: 0 for no effect and ±100 for the full control effect; nearly all actives have a fitted effect of over 55% in size
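A cellular qHTS used chicken DT40 cells lacking endogenous Tdp1 but carrying stably transfected human TDP1. Compounds were applied without camptothecin, and cell growth kinetics were judged by ATP-dependent luminescence after ≥48 hr.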
TDP1 cell CPT: growth inhibition of DT40 Tdp1-/-;hTDP1 cells with camptothecin (screen for TDP1 inhibitors); chicken DT40 Tdp1-/-;hTDP1 cells + 20 nM CPT, ATP luminescence, 48 h; Potency, µM (titrated, usually from 46.2 µM), inactives show top-dose activity change, negative = growth inhibition, actives largely listed as inhibitors; 420,000 compounds, 12% hits; AID 686979; also: potency is read from the fitted curve at half-maximal effect; % is scaled to controls: 0 for no effect and ±100 for the full control effect; nearly all actives have a fitted effect of over 55% in size
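Chicken DT40 Tdp1-/- cells complemented with human TDP1, 400 cells/well, exposed to compounds plus 20 nM camptothecin for at least 48 h at 37 C; viability read as ATP content by CellTiter-Glo luminescence.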
TGFb SMAD3 inh: inhibitors of TGF-b signaling; Potency, µM (doses to about 46.1 µM), for inactives: at the top dose activity, negative = inhibition, most hits filed as inhibitors; HepG2 CAGA-GFP TGF-b/SMAD3 reporter, GFP fluorescence, 18 h; TGF-beta stimulated, 500 pg/mL final; 410,000 compounds, 1.2% hits; AID 588855; also: potency is read from the fitted curve at half-maximal effect; % is scaled to controls: 0 for no effect and ±100 for the full control effect; nearly all actives have a fitted effect of over 65% in size
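Cell-based qHTS in HEPG2 carrying a CAGA-GFP Smad reporter; compounds added before 500 pg/mL final TGF-beta, 18 h incubation at 37 degrees C, GFP fluorescence quantified per cell by imaging cytometry.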
HepG2 viability: counter-screen for TGF-b inhibitors: cytotoxicity in HepG2 cells. HepG2 CAGA-GFP viability, ATP luminescence, 18 h. Potency, µM (doses to about 46.1 µM), inactives show at the highest dose activity change, negative = cytotoxicity, hits mostly cytotoxic. 410,000 compounds, 0.76% hits; also: potency is read from the fitted curve at half-maximal effect
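CellTiter-Glo luminescence gave cytotoxicity after 18 hours at 37 degrees C. The cells were HepG2 CAGA-GFP in 1% FBS DMEM, stimulated with 500 pg/mL TGF-beta after compound addition. %Activity was normalised to no-cell wells (complete cell-killing) and DMSO (no toxicity), and curves were fitted and classified.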
TDP1 inh: TDP1 (human) enzyme inhibition; Potency, µM (titrated, usually from 130 µM), for inactives: top-dose activity change, negative = inhibition, usual class: inhibitors; recombinant TDP1, AlphaScreen DNA substrate cleavage; Q9NUW8; AID 485290; 350,000 compounds, 0.28% hits; also: potency is read from the fitted curve at half-maximal effect; % is scaled to controls: 0 for no effect and ±100 for the full control effect; nearly all actives have a fitted effect of over 40% in size
Target sequence (Q9NUW8 whole entry, looked up): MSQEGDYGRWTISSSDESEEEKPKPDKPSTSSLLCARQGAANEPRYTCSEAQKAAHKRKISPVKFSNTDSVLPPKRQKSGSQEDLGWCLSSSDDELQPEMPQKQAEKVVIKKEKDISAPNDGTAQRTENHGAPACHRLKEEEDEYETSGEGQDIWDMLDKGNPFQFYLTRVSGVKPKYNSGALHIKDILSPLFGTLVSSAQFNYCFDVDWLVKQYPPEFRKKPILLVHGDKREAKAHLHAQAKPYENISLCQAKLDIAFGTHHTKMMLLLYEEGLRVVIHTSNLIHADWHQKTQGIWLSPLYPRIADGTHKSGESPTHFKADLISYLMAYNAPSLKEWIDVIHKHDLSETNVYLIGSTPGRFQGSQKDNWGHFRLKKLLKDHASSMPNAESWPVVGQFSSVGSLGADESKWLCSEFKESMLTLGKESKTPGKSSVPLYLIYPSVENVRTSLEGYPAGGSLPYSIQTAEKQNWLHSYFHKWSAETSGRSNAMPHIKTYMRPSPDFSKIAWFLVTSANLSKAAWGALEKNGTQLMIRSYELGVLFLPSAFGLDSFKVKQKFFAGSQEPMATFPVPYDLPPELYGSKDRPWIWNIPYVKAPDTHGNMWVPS
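E. coli-derived human Tdp1, 1 nM final. Cpd preinc 15 min RT; substrate 15 nM final, 5 min RT; AS bead mix 10 ug/ml final, 10 min RT. Signal loss = tyrosine-FITC cleavage. No-enzyme wells = max signal.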
IL1B secr inh: inhibitors of inflammasome signaling (IL-1 beta secretion) | THP-1 LPS/ATP IL-1B secretion, AlphaLISA, 16 h; active compounds read low | activity change, % at 57.5 µM | 360,000 compounds, 4.7% hits; in the data active = activity change below about -50%; inconclusive = mostly about -30% to -49%; also: % is scaled to controls: 0 for no effect and ±100 for the full control effect
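THP-1 cells pretreated 1 hr with compounds (up to 57.5 uM final), then stimulated with LPS (250 ng/mL final) plus ATP (1.25 mM final); secreted IL-1B measured by AlphaLISA after 16 hr, decreased signal indicating inhibition.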
Numbers without * were called inactive; ? = inconclusive; . = no result shown; [ ] = remark or other dose. Unless noted, calls follow the shape of the dose curve; as a rule, active = well fitted curve in the direction sought with a large enough effect; inconclusive = small, poorly fitted or top-dose-only effect, or another doubt; inactive = no such curve, though single readings can be large; an effect the other way counts as inactive or inconclusive.

SMILES	DT40 TDP1 no CPT	TDP1 cell CPT	TGFb SMAD3 inh	HepG2 viability	TDP1 inh	IL1B secr inh
CC1CN(C(=O)CCC(=O)NCc2cccs2)c2cc(Cl)ccc2O1 (centres undefined)	-13%	?	-19%	-17%	9%	.
CCCCCC1(C(=O)OCC)CC(CSC(=N)N)OC1=O (centres undefined)	16µM*	21µM*	13µM*	-73%	1%	-23
CCc1nnc(N/N=C/c2ccc(O)c(OC)c2)n1N	0%	?	18µM*	-104%	.	0
CC1CN(S(=O)(=O)c2ccc(C(=O)Nc3nnc(-c4ccco4)o3)cc2)CC(C)O1 (centres undefined)	?	23µM*	-8%	-28%	8%	7
COc1ccc(NC(=O)COc2ccc(N(C)S(=O)(=O)c3ccc(Cl)cc3)cc2)cc1OC	4.6µM*	7.3µM*	?	-16%	7%	-6
O=c1c2ccccc2oc2ccc(NCCCn3ccnc3)cc12	?	?	-6%	-2%	.	-58*
Cc1cnc(NC(=O)c2ccc3ncsc3c2)s1	?	-8%	-4%	8%	0%	-4
CCc1cc2cc(C)ccc2nc1SCC(=O)NC1CCCC1	?	?	-2%	-19%	-4%	-18
O=C(/C=C/c1ccccc1)c1ccc2ccccc2c1	16µM*	?	?	20µM*	.	?
CCc1ccc(-n2c(Cc3ccccc3)n[nH]c2=S)cc1	?	?	?	11%	0%	9
COc1ccc(CNC(=O)c2[nH]c(C(F)(F)F)nc2-c2ccccc2)cc1OC	-17%	-29%	-10%	-12%	.	6
Cc1ccc(S(=O)(=O)N2CCC(=O)N([C@H](COCc3ccc(C(F)(F)F)cc3)Cc3ccccc3)CC2)cc1	?	?	.	.	0%[96 µM]	0
CCC(C)Nc1nc2c(c(=O)n(C)c(=O)n2C)n1Cc1ccc(Cl)cc1 (centres undefined)	23µM*	13µM*	-9%	-35%	.	-27
O=[N+]([O-])c1ccc(Cl)cc1C=NNc1ccccn1	-10%	-5%	-6%	8%	.	21
CCN(CC)c1ccc(NC(=O)C2CCCN(S(=O)(=O)c3ccc4c(c3)oc(=O)n4C)C2)c(C)c1 (centres undefined)	10µM*	21µM*	1%	-7%	-9%	.
Cc1ccc2c(c1)c1c(n2CC(O)Cn2c(C)nc3ccccc32)C(=O)CCC1 (centres undefined)	18µM*	26µM*	1%	-18%	9%	-2
CCCc1cc(NCC2CCCO2)n2c(nc3ccccc32)c1C#N (centres undefined)	23µM*	18µM*	0%	-8%	-5%	-4
Cc1nc2nncn2c(N2CCN(c3ccccc3)CC2)c1C	?	?	.	-13%	0%	.
O=C(Nc1ccc(N2CCN(C(=O)c3ccco3)CC2)cc1)c1ccco1	5%	0%	0%	6%	6%	-3
COc1ccc(NS(=O)(=O)c2ccc(N3CCOCC3)c(NC(=O)c3ccc(F)cc3)c2)cc1	13µM*	8.2µM*	-2%	-37%	2%	-12
O=C(NCc1ccc(F)cc1)Nc1nnc([C@H]2C[C@H](O)[C@@H](CO)O2)s1	-2%	15%	28%	5%	.	5
CCOC(=O)c1ccc(NC(=O)CC2C(=O)N(c3ccc(C)cc3)C(=O)N2C2CCCCC2)cc1 (centres undefined)	-16%	-25%	-8%	0%	-4%	.
CCc1nc2c(OCCn3cccc3)cccn2c1N(C)C(=O)CC(C)C	?	-24%	26%	3%	.	10
Cn1c(=O)oc2cc(S(=O)(=O)N3CCCC(C(=O)Nc4ccc(Br)cc4F)C3)ccc21 (centres undefined)	-29%	-19%	-9%	-8%	-4%	.
O=C(O)c1ccc2c(c1)N(Cc1ccccc1)C(=O)c1ccccc1S2=O (centres undefined)	-17%	?	0%	1%	-7%	11
SMILES	DT40 TDP1 no CPT	TDP1 cell CPT	TGFb SMAD3 inh	HepG2 viability	TDP1 inh	IL1B secr inh
COc1ccc(OC)c(NC(=O)c2cc(-c3ccc(F)cc3OC(C)C)n[nH]2)c1	21µM*	16µM*	20%	-14%	.	-17
O=c1c2cc(F)ccc2sn1-c1ccc(F)cc1	3.3µM*	2.6µM*	16µM*	-56%	0%	-114*
COc1nnc(-c2ccc(N3CCOCC3)c(NC(=O)c3ccco3)c2)c2ccccc12	26µM*	?	-16%	-1%	7%	-16
CN(C)c1ccc(/C=C/C=N/Nc2nc(N3CCOCC3)nc(N3CCOCC3)n2)cc1	?	16µM*	?	-2%	3%	-14
CCOc1ccccc1NC(=O)/C(C#N)=C/c1cccnc1	-4%	-16%	-9%	-13%	4%[56.1 µM]	69
COc1ccc(C(=O)NCC(=O)OCC(=O)c2cccc3ccccc23)cc1	-4%	?	3%	-5%	2%	.
COc1ccc(OC)c(CCNc2nccn(-c3ccc(C)c(C)c3)c2=O)c1	21µM*	15µM*	-26%	-29%	11%	.
COCCNC(=O)C(c1ccc(C)o1)N(Cc1ccco1)C(=O)c1snc(C(N)=O)c1N (centres undefined)	-12%	-9%	25%	-5%	2%	15
O=C(C1CCC1)N1CCc2cc(S(=O)(=O)N3CCCCC3)ccc21	?	?	6%	-8%	7%	7
Cc1ccc(OCc2cc(C(=O)N3CCN(C4CCCCC4)CC3)no2)cc1C	?	16µM*	-3%	-16%	6%	8
NC(=O)c1nsc(C(=O)N(c2ccc(F)cc2)C(C(=O)NC2CCCC2)c2ccncc2)c1N (centres undefined)	-12%	1%	-3%	6%	0%	2
C[C@H](C(=O)NCc1ccccc1)C(=O)c1ccccc1	15%	15%	-11%	-15%	2%	-12
Cc1nc2ccccn2c(=O)c1NC(=O)c1ccc(F)c(F)c1	-21%	1%	-4%	-2%	5%	.
COC(=O)Nc1nn(-c2ccc(OC)cc2)c(=O)c(C#N)c1C	-2%	-7%	2%	-6%	0%	15
CCOc1cc(CNn2cnnc2SCC(=O)NC(C)(C)C)ccc1OCC(=O)NC(C)(C)C	18µM*	-6%	14%	4%	8%	20
Cc1cc2nc(C3CCN(Cc4nnnn4Cc4cccs4)CC3)[nH]c2cc1C	6.3µM*	3.5µM*	-5%	-15%	8%	-14

Screening data deposited in PubChem by National Center for Advancing Translational Sciences (NCATS).
